# SARS PLpro yeast-1: qHTS of Yeast-based Assay for SARS-CoV PLP; Potency, µM (doses to about 32.9 µM), usual class: activators; S. cerevisiae expressing SARS-CoV PLpro, growth rescue; 330,000 compounds, 0.19% hits; AID 485353, 2010; calls by dose curve; further: nearly all actives have a fitted effect of over 55% in size
# Pf growth 48h: Primary qHTS for delayed death inhibitors of the malarial parasite plastid, 48 hour incubation | 310,000 compounds, 5.9% hits | P. falciparum luciferase growth in erythrocytes, 48 h | Potency, µM (titrated, usually from 28.7 µM), actives largely listed as inhibitors | AID 504832, 2011
#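 Compounds are pin-transferred into medium, infected erythrocytes (2% hematocrit, 0.1% parasitemia final) are added, and plates sit one parasite generation at 37 C in 5% CO2. Detection reagent is then added and luminescence measured.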
# AMA1 RON2 block: qHTS for Inhibitors of AMA1-RON; Towards Development of Antimalarial Drug Lead: Primary Screen; Potency, µM (highest dose often 58.2 µM), hits mostly inhibitors; Plasmodium falciparum AMA1 (3D7) - RON2 peptide interaction; AlphaScreen AMA1-biotinylated RON2 peptide binding; 360,000 compounds, 0.2% hits; AID 720542, 2013; further: nearly all actives have a fitted effect of over 45% in size
#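 AMA1 (3D7) with his tag at 25 nM final met compounds first, then biotinylated RON2 peptide at 25 nM; detection used donor plus acceptor beads, 10 µg/mL apiece, read by AlphaScreen after 30 min at room temperature.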
# Pf growth 96h: Primary qHTS for delayed death inhibitors of the malarial parasite plastid, 96 hour incubation; P. falciparum luciferase reporter growth, 96 h; Potency, µM (series often up to 28.7 µM), usual class: inhibitors; 320,000 compounds, 6.9% hits; AID 504834, 2011
#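 Plates of compound plus infected erythrocytes (2% hematocrit, 0.05% parasitemia final) incubate 96 hours, 37 C, 5% CO2. Detection reagent added; reduced luminescence from the parasites' luciferase reporter flags inhibition.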
# SARS PLpro yeast-2: qHTS of Yeast-based Assay for SARS-CoV PLP: Hit Validation | shares compounds with SARS PLpro yeast-1 | yeast expressing SARS-CoV PLpro, growth phenotype rescue | calls only | 1,000 compounds, 19% hits | AID 652038, 2013; call rule not given here
# Numbers stand for hits; n = inactive; u = inconclusive; x = no result given; + = active, no number; [ ] = another dose, or the depositor's remark. Shown are actives, neighbours in structure and some others; about 9.4% of the full set was active somewhere. Unless noted, the call rests on the fitted dose curve; in most records, active means well fitted curve in the direction sought with a large enough effect; inconclusive means small, poorly fitted or top-dose-only effect, or another doubt; inactive means no such curve, though single readings can be large; an effect the other way counts as inactive or inconclusive.
SMILES,SARS PLpro yeast-1,Pf growth 48h,AMA1 RON2 block,Pf growth 96h,SARS PLpro yeast-2
O=C(Cc1ccccc1)Nc1ccc(NC(=O)c2ccccc2)nc1,n,n,n,u,x
CC1CC1C(=O)OCC(=O)NNC(=O)COc1ccc(Br)cc1 (stereo unspecified),n,n,n,n,x
CCN(CC)S(=O)(=O)c1cccc(-c2nnc(SCCCC(=O)c3ccccc3)o2)c1,n,u,n,u,x
CCOC(=O)C(C)/C(C)=N/NC(N)=S (stereo unspecified),u,1.3µM,n,4.7µM,+
Cc1ccc(C(=O)O/N=C(\N)c2cccc([N+](=O)[O-])c2)cc1,n,n,n,n,x
O=C(CSc1cccc[n+]1[O-])Nc1cccc(Oc2ccccc2)c1,u,n,n,n,n
COc1ccc(N2CCN(CCCNC(=O)C3(S(=O)(=O)c4ccc(Cl)cc4)CC3)CC2)cc1,n,u,u,x,x
Cc1ccccc1OCc1nc(-c2ccc(-n3cccc3)cc2)no1,n,x,n,u,x
O=C(CN1CCCc2ccccc21)N/N=C/c1ccccc1O,u,n,n,u,x
O=C(N/N=C/c1cc(Cl)ccc1O)c1ccc(Br)cc1,u,u,n,n,n
CCOC(=O)c1[nH]c2ccccc2c1NC(=S)Nc1ccccc1,n,n,n,n,x
Nc1nonc1C(=O)N/N=C/c1cc(Br)ccc1O,u,4.1µM,n,n,+
O=C(CCc1nnc(Cc2ccc(-c3ccccc3)cc2)o1)NCC1CC1,n,n,n,n,x
CN(Cc1ccc(F)cc1)Cc1nc(-c2cnccn2)no1,n,n,n,n,x
CC1=C(C(=O)N2CCc3ccccc32)C2(CCC(C)CC2)OC1=O (stereo unspecified),u,u,n,u,n
Cc1ccc(Oc2cc(NC(=O)CCCn3nc([N+](=O)[O-])c(Cl)c3C)cc([N+](=O)[O-])c2)cc1,n,n,n,u,x
Cc1ccc(-c2csc(/C(C#N)=C/Nc3ccccc3SC(F)(F)F)n2)c(C)c1,n,n,n,u,x
Cc1ccc(C(=O)N/C(=C\c2ccc(-c3cc(Cl)ccc3Cl)o2)C(=O)NCc2cccnc2)cc1,n,n,n,u,x
COc1cccc(-n2nc(C(=O)Nc3ccc4c(c3)OCO4)c3ccccc3c2=O)c1,n,u,n,u,x
COc1cccc(-c2nn(-c3ccc(C)cc3)cc2C(=O)NCC2CCCO2)c1 (stereo unspecified),n,u,n,n,x
CC1(C)Cc2c(sc(NC(=O)Nc3ccccc3)c2C(N)=O)CO1,n,n,n,u,x
O=C(CSc1nnc(Cn2c(=O)sc3ccccc32)n1-c1ccccc1)N1CCCC1,u,n,n,u,n
COc1ccc(OC)c(C2C=C(C34CC5CC(CC(C5)C3)C4)NC(=S)N2)c1 (stereo unspecified),u,8.3µM,n,2.6µM,+
O=C(CNC(=O)c1ccccc1)N/N=C/c1ccccc1Cl,n,n,n,u,x
O=C(CN1C(=O)CCC1=O)NCC12CC3CC(CC(C3)C1)C2,x,u,n,n,x
SMILES,SARS PLpro yeast-1,Pf growth 48h,AMA1 RON2 block,Pf growth 96h,SARS PLpro yeast-2
Cc1c(N/N=C(\C#N)C(=O)c2ccc(Cl)cc2)c(=O)n(-c2ccccc2)n1C,12.6µM,11.7µM,n,n,n
Brc1ccc(OCc2nc(-c3ccccn3)n[nH]2)cc1,u,x,n,n,+
C[C@H]1CN([C@@H](C)CO)C(=O)CCCn2nncc2CO[C@H]1CN(C)C(=O)c1ccc(N2CCN(C)CC2)cc1,x,x,n,x,x
CCOC(=O)C1(C)CCCN1C(=O)c1cccc(OC)c1 (stereo unspecified),x,x,n,x,x
CC(CNC(=O)Cn1cnc2c(NCc3ccccc3)ncnc21)c1ccccc1 (stereo unspecified),14.1µM,x,n,x,+
COc1ccc(OC)c(Nc2nc(NCCC(C)C)nc(N)c2[N+](=O)[O-])c1,n,u,n,u,x
O=c1c2c3c(sc2nc2n1CCCCC2)CCCC3,4.47µM,n,n,x,n
COc1ccccc1/C=C/C(=O)OCC(=O)Nc1ccc2c(c1)OCO2,n,x,n[11.6 µM],x,x
O=C(COC(=O)CC1CCCC1)Nc1cc2c(cc1Cl)C(=O)c1ccccc1C2=O,n,x,n,n,x
CC(C)c1ccc(CNC(=O)C2(C)CCCN2C)cc1 (stereo unspecified),x,x,n,x,x
CNC[C@@H]1Oc2ccc(NC(=O)Nc3c(C)noc3C)cc2CC(=O)N([C@H](C)CO)C[C@H]1C,11µM,x,n,x,n
O=C1CC(c2ccc(O)cc2)Oc2cc(O)cc(O)c21 (stereo unspecified),n,n,n,n,x
COc1ccc(Cl)cc1NC(=O)NC(C)C,n,n,n,n[5.75 µM],x
Oc1ccccc1/C=N/Nc1ncc(Br)cn1,u,2.08µM,n,n,n
COC(=O)c1c(NC(=O)CSc2nc3ccccc3c(=O)n2Cc2ccco2)sc(C)c1C,u,n,n,n,+
CN(C)N1C(=O)/C(=C/c2ccco2)SC1=Nc1ccccc1,x,x,n,x,x
Cc1ccc2[nH]cc(C(=O)NCc3cccs3)c(=O)c2c1,n,u,n,n,x
O=C(CCCOc1ccc(Cl)cc1Cl)N/N=C/c1ccccc1O,u,u,n,u,n
COc1cccc(CNc2ccc(S(N)(=O)=O)cc2)c1OC,u,u,n,x,n
CCOC(=O)c1cnn(Cc2ccccc2)c1N,u,n,n,n,n
Cc1ccc2c(c1)nc1c3ccccc3nc(-c3ccccc3N)n21,x,x,n,x,x
C=CCc1cccc(/C=N/NC(=O)C(C)Nc2ccc(C)cc2)c1O (stereo unspecified),u,u,n,12µM,n
Cc1ccc(NS(=O)(=O)c2cccc(C(=O)NN3CCOCC3)c2)cc1,n,n,x,n,x
Brc1ccc(C2N3CCCN23)cc1 (stereo unspecified),17.8µM,n,n,n,u
COc1ccc(C)cc1NC(=O)c1cc2ccccc2cc1OCC(=O)NCc1ccco1,3.55µM,x,n,u,+
SMILES,SARS PLpro yeast-1,Pf growth 48h,AMA1 RON2 block,Pf growth 96h,SARS PLpro yeast-2
COc1ccccc1-n1cnnc1SCC(=O)NC1CCS(=O)(=O)C1 (stereo unspecified),n,n,n,n,x
Cc1ccc(NC(=S)/N=C(\N)Nc2nc(C)c3ccccc3n2)cc1C,10µM,11.7µM,n[2.32 µM],2.33µM,+
O=C1/C(=C\c2ccco2)SC(=S)N1c1ccc(O)cc1,x,n,n,n,n
CCOC(=O)C(C)S(=O)(=O)c1ccc(C(F)(F)F)cn1 (stereo unspecified),u,n,n,n,n
Cc1ccc(NC(=O)Cn2nnc(C(=O)NCc3ccco3)c2N)cc1,n,x,n,n,x
COc1cccc(S(=O)(=O)NCc2ccc(C(=O)Nc3ccc(Cl)cc3)cc2)c1,n,n,n,n,x
Cc1c(C(=O)N2CCCC2)oc2c1-c1nn(CC(=O)NCCCOC(C)C)cc1CC2,n,u,n,n,x
Cc1ccc(S(=O)(=O)N2CCC(C(=O)Nc3ccccc3N3CCCCC3)CC2)cc1C,n,u,n,u,x
COc1ccc(C)cc1NC(=O)CN(C)S(=O)(=O)c1cnc[nH]1,u,n,n,x,n
COc1ccc2cnnc(SCC(=O)Nc3ccccc3)c2c1OC,n,n,n,n,x
CC(C)CN1CN(Cc2ccccc2)CNC1=S,13µM,n,n,u,+

# Screening data deposited in PubChem by National Center for Advancing Translational Sciences (NCATS).
